The campaign covered roughly 2,300 compounds. About 1,700 (74%) were called active. The rule behind the calls is not given here. The set was probably picked from earlier hits. The list shows a part of the results. Results with a measured potency or affinity are listed apart.
test: Mycobacterium tuberculosis H37Rv growth inhibition, no glycerol, confirmatory dose response (AID 449764); settings: series mostly up to 100 µM;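 note: growth read after 7 days of incubation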

Row | Structure (SMILES) | outcome
1 | OCCN(/C=N/c1nc(-c2ccc(Br)cc2)cs1)CCO | inactive
2 | CC(C)(C)n1c(O)c(C=Nc2ccc3c(c2)CCC3)c(=O)[nH]c1=O | inactive
3 | CCOC(=O)c1c(/N=C/N(C)C)sc(/C=N/Nc2ccccc2)c1-c1ccccc1Cl | inactive
4 | COCCn1c(-c2ccc(OC(F)(F)C(F)C(F)(F)F)cc2)nc2c1c(=O)[nH]c(=O)n2CC(C)C (stereo unspecified) | inactive
5 | N#CCCn1cc(/C=C2\NC(=S)N(c3ccccc3)C2=O)c(-c2ccc(-c3ccccc3)cc2)n1 | inactive
6 | COc1ccccc1N1C(=O)NC(=O)/C(=C/c2ccc([N+](=O)[O-])s2)C1=O | inactive
7 | CN1/C(=N\O)c2cccc3cccc1c23 | inactive
8 | Cc1cc(OCc2nc3ccccc3s2)ccc1N | inactive
9 | Cc1cc(O)c(/C=N/Nc2cccc(Cl)c2)c(=O)o1 | inactive
10 | COc1ccc(-c2c(-c3cc(OC)cc(OC)c3)n(C)c3ccc(-c4ccn[nH]4)cc23)cc1 | inactive
11 | Nc1ccc(N=Nc2ccccc2)c(N)n1 | inactive
12 | CCC(C)OC(=O)C(C)Oc1ccc(-c2ccccc2)cc1 (stereo unspecified) | inactive
13 | CC(=O)/C(=C\Nc1ccc(OCc2ccccc2)cc1)c1ccccc1 | inactive
14 | CC(=O)c1cccc(Nc2nc(-c3cccnc3)cs2)c1 | inactive
15 | O=c1[nH][nH]c(-c2ccccc2O)c1C(C[N+](=O)[O-])c1cccc(Cl)c1 (stereo unspecified) | inactive
16 | COc1cc2[nH]c(Cl)c([N+](=O)[O-])c2cc1OC | inactive
17 | C#CCOC(=O)/C(=C/c1ccc(F)cc1)NC(C)=O | inactive
18 | CN1[C@@H]2CC[C@H]1CC(OC(=O)[C@H](CO)c1ccccc1)C2 (stereo partly specified) | inactive
19 | CCOc1cc(/C=N\NC(=O)Cn2nc([N+](=O)[O-])cc2C)ccc1OCc1cccc2ccccc12 | inactive
20 | N#CC1=C(N)NC(SCC(=O)c2ccccc2)=C(C#N)C12CCCC2 | inactive
21 | CCOc1ccc2nc(/N=C/c3nc(-c4ccccc4)oc3O)sc2c1 | inactive
22 | COc1ccccc1/C=N/NC(=O)NC12CC3CC(CC(C3)C1)C2 | inactive

Row | Structure (SMILES) | outcome
23 | Nc1ccc(OCc2ccco2)cc1 | inactive
24 | Nc1cnc(-c2ccccc2)nc1Cl | inactive
25 | Cc1ccc(-c2ccc(/C=N/c3ncn[nH]3)o2)cc1Cl | inactive
26 | COc1ccc(NC(=O)C(=O)NCC(c2ccco2)N2CCc3ccccc3C2)cc1 (stereo unspecified) | inactive
27 | COc1ccc(-c2nc(C#N)c(N3CCc4ccccc4C3)o2)cc1OC | inactive
28 | C=CCOc1ccc(/C=N/O)cc1Cl | inactive
29 | Cc1ccccc1C1C(C#N)=C2N=C(N)c3c(sc4c3CCCCC4)N2C2=C1C(=O)CC(C)(C)C2 (stereo unspecified) | inactive
30 | C[C@]12CCC(=O)C[C@@H]1CC[C@@H]1[C@@H]2CC[C@]2(C)C=CC[C@@H]12 | inactive
31 | Cn1c(=S)c2[nH]c(SCCN3CCCC3)nc2n(C)c1=O | inactive
32 | CCOC(=O)c1ccc(N=C(CC)c2c(O)n(C)c(=O)n(C)c2=O)cc1 | inactive
33 | CCCN(CC1CC1)C(=O)COC(=O)c1ccc2c(c1)C(=O)N(c1ccc(OCC)cc1)C2=O | inactive
34 | CN(C(=O)COC(=O)/C=C/c1ccc(Cl)c(Cl)c1)c1c(N)n(Cc2ccccc2)c(=O)[nH]c1=O | inactive
35 | C=CCOc1ccc(/C=C/C(=O)OCC(=O)NCC2CCCO2)cc1 (stereo unspecified) | inactive
36 | CC(C)c1ccc(-c2nn(-c3ccccc3)cc2C(=O)NCC2CCCO2)cc1 (stereo unspecified) | inactive
37 | O=S(=O)(c1ccc(Cl)cc1)N1CCC(n2cnc3cc(C(F)(F)F)ccc32)CC1 | inactive
38 | O=C1NC(=Nc2ccccc2)S/C1=C\C=C\c1ccco1 | inactive
39 | CCCC(O)(CCC)C(=O)NNc1ccc(C)cc1 | inactive
40 | CC(=O)N1C(Nc2ccc(Cl)cc2)CCN1c1ccccc1 (stereo unspecified) | inactive
41 | CCOc1ccc(N=CNc2ccc(OCC)cc2)cc1 | inactive
42 | Cc1ccc(C(=O)Nc2ccc3c4c(cccc24)CC3)cc1[N+](=O)[O-] | inactive
43 | Cc1cc(NC(=O)CCN2C(=O)C3C4C=CC(C4)C3C2=O)ccc1Br (stereo unspecified) | inactive
44 | CCn1c(SCC(=O)Nc2nc3ccc(C)cc3s2)nc2c(c1=O)SC(C)C2 (stereo unspecified) | inactive

Row | Structure (SMILES) | outcome
45 | Cc1ccc(-c2ccc(=O)n(CC(=O)N3CCN(c4cc(Cl)ccc4C)CC3)n2)cc1 | inactive
46 | CCOC(=O)c1ccc(N=Cc2c(O)c3ccccc3oc2=O)cc1 | inactive
47 | O=C(CCC1CCCC1)c1c(O)c2ccccc2oc1=O | inactive
48 | CCCCCCCCCCC[C@@H](C[C@@H]1OC(=O)[C@H]1CCCCCC)OC(=O)[C@H](CC(C)C)NC=O | inactive
49 | COc1cccc(/C=C/c2nc(C#N)c(NCC(C)C)o2)c1 | inactive
50 | O=C(O)Cc1c[nH]c2ccc(O)cc12 | inactive
51 | O=C1C(=O)c2ccccc2C(O)=C1C1CCC(c2ccc(Cl)cc2)CC1 (stereo unspecified) | inactive
52 | O=C1C(c2ccccc2)=[N+]([O-])c2ccccc21 | inactive
53 | COc1ccc(N=C/C=C2/C=C(c3ccccc3)OC(C)(C)O2)cc1 | inactive
54 | CCCCOC(=O)c1ccc(O)cc1 | inactive
55 | CCOc1ccc(/C=C/C2=Cc3c(sc(NC(=O)CSc4n[nH]c(N)n4)c3C#N)C(C)(C)C2)cc1 | inactive
56 | Cc1ccc(C(=O)COC(=O)C2CC(=O)N(c3nc(-c4ccccc4)cs3)C2)cc1C (stereo unspecified) | inactive
57 | Cc1cc(C)n2[nH]c(=O)c(N=Nc3cccc(C(F)(F)F)c3)c2n1 | inactive
58 | O=c1ccn(-c2ccccc2)[nH]1 | inactive
59 | Cc1[nH]n(-c2ccccc2)c(=S)c1C=NCCCN=Cc1c(C)[nH]n(-c2ccccc2)c1=S | inactive
60 | Cc1c(O)c(=O)n(-c2ccccc2)n1C | inactive
61 | O=C(OCC(=O)C12CC3CC(CC(C3)C1)C2)c1ccc(O)cc1O | inactive
62 | CC(=O)NC1C(c2nc3ccccc3s2)=C(c2ccccc2)C(=O)N1c1ccc(C)cc1 (stereo unspecified) | inactive
63 | CCc1ccc(N=CC23c4ccccc4C(c4ccccc42)C2C(=O)N(c4ccc(OC)cc4)C(=O)C23)cc1 (stereo unspecified) | inactive
64 | COc1ccc(NCc2n[nH]nc2-c2ccccc2)cc1Cl | inactive
65 | C=CCSc1n[nH]c(-c2ccc(OCCCC)cc2)n1 | inactive
66 | O=C(O)C1CC=CCC1C(=O)NNc1ccccc1 (stereo unspecified) | inactive

Row | Structure (SMILES) | outcome
67 | CCOP(=O)(OCC)/C(=C/N1CCCCC1)NC(=O)c1ccccc1 | inactive
68 | CCOc1cc(C(=O)OCc2ccc(C(=O)OC)o2)cc(Br)c1OC | inactive
69 | Cc1nc2cc(C(F)(F)F)ccc2n1C1CCN(Cc2nnnn2Cc2ccc3c(c2)OCO3)CC1 | inactive
70 | Cc1ccc(NC2Sc3ccccc3NC2=O)cc1Cl (stereo unspecified) | inactive
71 | Cc1nc2sccn2c1-c1nc(-c2cc3ccccc3o2)cs1 | inactive
72 | Cc1ccc(-c2nnc(NCc3nc4ccccc4[nH]3)c3ccccc23)cc1S(=O)(=O)N1CCCCC1 | inactive
73 | Cn1ccnc1C(O)c1cc(C(C)(C)C)c(O)c(C(C)(C)C)c1 (stereo unspecified) | inactive
74 | O=C(N/N=C/c1c(F)c(F)c(F)c(F)c1F)c1cccc(S(=O)(=O)N2CCOCC2)c1 | inactive
75 | COc1ccc(NC(=O)c2oc3ccc(S(=O)(=O)N4CCOCC4)cc3c2C)cc1 | inactive
76 | CC(C)(C)c1ccc(C2C3=C(CCCC3=O)NC3=C2C(=O)c2ccccc23)cc1 (stereo unspecified) | inactive
77 | CC(C(=O)NC(=O)NC1CCCCC1)N(C)CC(=O)Nc1ccc(F)c(F)c1F (stereo unspecified) | inactive
78 | Cc1ccccc1C(=O)Nc1ccc(-c2nc3ccc(C(=O)c4ccccc4)cc3[nH]2)cc1 | inactive
79 | ClC1=C(Cl)C(Cl)=C(Cl)C1=C/C=C/c1ccccc1 | inactive
80 | CC(C)c1ccc2[nH]c(O)c(N=NC(=O)c3ccc(CSc4nncn4C)cc3)c2c1 | inactive
81 | CCOc1ccc(NC(=O)CSc2cn[nH]n2)cc1 | inactive
82 | COC(=O)c1ccc(CSc2nc3cc(Cl)ccc3o2)cc1 | inactive
83 | CCOC(=O)c1ccc(N=C2SC(C(=O)Nc3ccc(C(=O)O)cc3)CC(=O)N2Cc2cccs2)cc1 (stereo unspecified) | inactive
84 | CCC(C)Nc1nc2c(C)cccn2c(=O)c1C=Nc1ccc(OC)cc1 (stereo unspecified) | inactive
85 | COc1ccc(NC2(c3ccc(Cl)cc3)C(=O)c3ccccc3C2=O)cc1 | inactive
86 | COc1ccc(C(=O)NNc2ccccc2)cc1OC | inactive
87 | CC(C)C(=O)Nc1cccc(-c2nc3ccccc3c(=O)o2)c1 | inactive
88 | Cn1c(=O)c2cc(NCc3ccccc3)nnc2n(C)c1=O | inactive

Row | Structure (SMILES) | outcome
89 | Cc1ccc(C(=O)N2N=C(CC(C)C)CC2(O)C(F)(F)F)o1 (stereo unspecified) | inactive
90 | CCOc1ccc(C2=Nc3ccc(Br)cc3C(c3ccc(N4CCOCC4)cc3)=NN2)cc1 | inactive
91 | CCOc1ccc(N2CCc3c(C)nc(SC)nc32)cc1 | inactive
92 | Cc1nc(Nc2ccc(Cl)c(Cl)c2)sc1C(=O)Nc1ccccc1 | inactive
93 | Cc1ccc(NC(=O)c2ccc(CSc3nnc(C)s3)cc2)c(C)c1 | inactive
94 | CCCCN(CC)c1nc(N)c2c(N)nc(OCC)cc2c1C#N | inactive
95 | CC(C)C[C@H]1C(=O)N2CCC[C@H]2[C@]2(O)O[C@](NC(=O)C3C=C4c5cccc6[nH]c(Br)c(c56)C[C@H]4N(C)C3)(C(C)C)C(=O)N12 (stereo partly specified) | inactive
96 | O=C1N/C(=N\N=C\c2ccccn2)SC1Cc1cccc(SC(F)F)c1 (stereo unspecified) | inactive
97 | CCc1ccc(CCOc2ccc(CC3SC(=O)NC3=O)cc2)nc1 (stereo unspecified) | inactive
98 | FC(F)(F)c1ccc(N2CCOCC2)c(Nc2nc3ccccc3n3cnnc23)c1 | inactive
99 | CSc1cc(-c2ccncc2)nc(-c2ccc(Cl)cc2)c1 | inactive
100 | CCCCN(CCCC)c1nc(-c2ccncc2)nc2ccccc12 | inactive
101 | O/N=C/c1ccc2ccccc2c1 | inactive
102 | Cc1ccc2c(c1)C(c1ccc(N3CCOCC3)cc1)=NNC(c1cccs1)=N2 | inactive
103 | CCc1ccc(/C=C/C(=O)c2cc(Br)ccc(=O)c2O)cc1 | inactive
104 | Cc1ccccc1-n1c(O)c(C=Nc2ccc3c(c2)OCO3)c(=O)[nH]c1=O | inactive
105 | C=CCc1c(C)nc2ccc(C(=O)OCC)cc2c1Cl | inactive
106 | CCn1c(SCC(=O)Nc2ccc3c(c2)oc2ccccc23)nnc1-c1ccc(N)cc1 | inactive

Source: PubChem BioAssay AID449764 (Southern Research Specialized Biocontainment Screening …, 2010)
